Data on 25 molecules can be found in ChEMBL document CHEMBL4296182, “CO-ADD screening of NIH NCI Diversity Set V”.

One assay relates to Staphylococcus aureus. Briefly: Antibacterial activity against Staphylococcus aureus MRSA ATCC 43300 (CO-ADD:GP_020); MIC in CAMBH media using NBS plates, by Resazurin F(560/590). In kind it is functional. As to conditions: Concentration 20 uM, ASSAY_TEST Inhibition of Bacterial Growth, detection method Resazurin, Fluorescence (ex560/em590), MEDIA CAMHB, plate type 384well, CORNING #3640, time 18 hr. For orientation: Resazurin is reduced to fluorescent resorufin, in cell work by metabolically active cells.

The next assay has as its system Acinetobacter baumannii. Briefly: Antibacterial activity against Acinetobacter baumannii ATCC 19606 (CO-ADD:GN_034); MIC in CAMBH media using NBS plates, by Resazurin F(560/590). Type of assay: functional. As to conditions: Concentration 20 uM, ASSAY_TEST Inhibition of Bacterial Growth, detection method Resazurin, Fluorescence (ex560/em590), MEDIA CAMHB, plate type 384well, CORNING #3640, time 18 hr.

The next assay deals with Escherichia coli. As to the kind of experiment: Antibacterial activity against Escherichia coli ATCC 25922 (CO-ADD:GN_001); MIC in CAMBH media using NBS plates, by Resazurin F(560/590). In kind it is functional. As to conditions: Concentration 20 uM, ASSAY_TEST Inhibition of Bacterial Growth, detection method Resazurin, Fluorescence (ex560/em590), MEDIA CAMHB, plate type 384well, CORNING #3640, time 18 hr.

A further assay concerns Klebsiella pneumoniae. As to conditions: Concentration 20 uM; ASSAY_TEST Inhibition of Bacterial Growth; detection method Absorption (OD600); MEDIA CAMHB; plate type 384well; NBS; CORNING #3640; time 18 hr.
The next assay has as its system Candida albicans. As to conditions: 20 µM.
For a further assay, the system named is Cryptococcus neoformans. As to conditions: Concentration 20 uM; ASSAY_TEST Inhibition of Fungal Growth; detection method Resazurin; Absorption (OD600-OD570); plate type 384well; NBS; CORNING #3640.

What is called Inhibition is the drop in the measured response relative to a control, in per cent.

For part of these data: Potency and affinity values are given separately.

As for `CCCCCOc1ccc(N2C(=O)C(C)CNC2=S)cc1` (stereo not given), the Inhibition was 15.96% in the assay on Staphylococcus aureus; 8.82% with Acinetobacter baumannii; 2.34% in the assay with Escherichia coli; 9.59% with Klebsiella pneumoniae; -1.3% with Candida albicans; -8.51% in the assay on Cryptococcus neoformans.
Turning to `O=[N+]([O-])/C=C/c1cc2ccccc2[nH]1`, the Inhibition in the assay with Staphylococcus aureus was 0.82%; in the assay with Acinetobacter baumannii, -9.9%; with Escherichia coli, 9.79%; in the assay with Klebsiella pneumoniae, 7.79%; with Candida albicans, 46.8%; with Cryptococcus neoformans, -1.09%.
Regarding `C/C(=N\O)C1CC(CC(=O)O)C1(C)C` (stereo not given), the Inhibition in the assay with Staphylococcus aureus is -0.7%; in the assay with Acinetobacter baumannii, -12.7%; in the assay on Escherichia coli it was 4.91%; in the assay on Klebsiella pneumoniae, 2.97%; in the assay with Candida albicans it was 2.15%; in the assay with Cryptococcus neoformans, -5.7%.
For the molecule `Clc1ccc(-c2[nH]nc3c2Cc2ccccc2-3)cc1Cl`, the Inhibition is -2.87% with Staphylococcus aureus; 13.22% in the assay on Acinetobacter baumannii; -5.11% in the assay on Escherichia coli; 8.31% in the assay on Klebsiella pneumoniae; 5.84% in the assay on Candida albicans; 2.71% in the assay on Cryptococcus neoformans.
As to `CC(C)NC(=O)c1ccc(C(C)C)cc1`, the Inhibition with Staphylococcus aureus was 10.05%; in the assay on Acinetobacter baumannii it was -9.59%; in the assay on Escherichia coli, 11.28%; in the assay with Klebsiella pneumoniae, -3.37%; with Candida albicans, -0.32%; in the assay with Cryptococcus neoformans, -8.3%.
For `CCCCSc1cc(O)nc(N)n1`, the Inhibition in the assay on Staphylococcus aureus is -2.6%; in the assay with Acinetobacter baumannii, -7.06%; with Escherichia coli, 16.01%; in the assay with Klebsiella pneumoniae, 10.64%; in the assay with Candida albicans, -1.45%; in the assay with Cryptococcus neoformans, -8.65%.
With `Cc1nc(C(N)=O)nc2ccccc12`, the Inhibition in the assay on Staphylococcus aureus is 17.26%; with Acinetobacter baumannii, -10.29%; in the assay with Escherichia coli, 6.82%; in the assay on Klebsiella pneumoniae, 15.63%; in the assay with Candida albicans, 0.61%; in the assay on Cryptococcus neoformans it was 1.62%.
For `O=C(CSc1nc2ccc([N+](=O)[O-])cc2s1)c1ccc2ccccc2c1`, the Inhibition with Staphylococcus aureus was -1.33%; in the assay on Acinetobacter baumannii, 12.85%; in the assay on Escherichia coli it was 5.26%; with Klebsiella pneumoniae, 23.99%; in the assay with Candida albicans it was 1.85%; in the assay on Cryptococcus neoformans, 15.23%.
For the molecule `CSc1nnc(-c2cccs2)[nH]1`, the Inhibition in the assay with Staphylococcus aureus is 9.02%; in the assay on Acinetobacter baumannii it was -12.85%; with Escherichia coli, 11.01%; with Klebsiella pneumoniae it was 0.04%; with Candida albicans, 1.33%; in the assay on Cryptococcus neoformans, -11.54%.
Consider `Nc1ccc(NC(=O)Nc2ccc(N)cc2)cc1`, for which the Inhibition in the assay on Staphylococcus aureus was -0.09%; in the assay with Acinetobacter baumannii it was -11.79%; with Escherichia coli, 5.61%; in the assay on Klebsiella pneumoniae it was 0.94%; in the assay on Candida albicans, -2.34%; with Cryptococcus neoformans, -9.22%.
Turning to `c1cc(-n2nnc3cnccc32)ccn1`, the Inhibition in the assay with Staphylococcus aureus is 13.16%; with Acinetobacter baumannii, -18.41%; in the assay with Escherichia coli, 12.03%; with Klebsiella pneumoniae, -0.91%; with Candida albicans it was -1.34%; in the assay with Cryptococcus neoformans it was -8.76%.
`O=c1cc(-c2cccnc2)oc2c1ccc1ccccc12`: the Inhibition with Staphylococcus aureus was 20.75%; with Acinetobacter baumannii, -10.07%; in the assay with Escherichia coli it was 18.5%; in the assay on Klebsiella pneumoniae, -1.55%; in the assay on Candida albicans, 29.4%; in the assay on Cryptococcus neoformans, -11.93%.
On to `Nc1ccc(NC(=O)c2ccc(C(=O)Nc3ccc(N)cc3)cc2)cc1`, for which the Inhibition in the assay with Staphylococcus aureus is 11.02%; in the assay with Acinetobacter baumannii, -8.34%; in the assay on Escherichia coli it was 15.83%; in the assay with Klebsiella pneumoniae, 3.68%; with Candida albicans, 40.4%; with Cryptococcus neoformans, 10.38%.
As to `FC(F)(F)c1cccc(-c2nc3nc(Cl)c(Cl)nc3[nH]2)c1`, the Inhibition with Staphylococcus aureus was -14.72%; in the assay with Acinetobacter baumannii, 9.89%; in the assay with Escherichia coli, 3.39%; in the assay on Klebsiella pneumoniae, 6.13%; in the assay on Candida albicans it was 4.41%; in the assay with Cryptococcus neoformans it was 33.54%.
With `NCCN1CCNCC1`, the Inhibition with Staphylococcus aureus was -1.38%; with Acinetobacter baumannii, -9.37%; with Escherichia coli, 9.81%; with Klebsiella pneumoniae, 11.04%; in the assay with Candida albicans it was 1.05%; in the assay on Cryptococcus neoformans it was 4.22%.
With `Oc1ccc(Nc2ccc3ccccc3c2)cc1`, the Inhibition was -6.35% in the assay with Staphylococcus aureus; -10.62% in the assay on Acinetobacter baumannii; -3.9% in the assay with Escherichia coli; 4.89% in the assay with Klebsiella pneumoniae; 3.31% in the assay with Candida albicans; -6.09% in the assay on Cryptococcus neoformans.
Consider `CN(C)c1ccc(/C=N/NC(=O)c2cnc3ccccc3c2)cc1`, for which the Inhibition in the assay with Staphylococcus aureus was 17.84%; in the assay with Acinetobacter baumannii, 9.63%; in the assay with Escherichia coli it was 3.71%; in the assay on Klebsiella pneumoniae it was 14.91%; in the assay with Candida albicans, 2.44%; in the assay on Cryptococcus neoformans, 3.68%.
In the case of `Cc1ccn(C)c(=N)c1`, the Inhibition with Staphylococcus aureus is 5.26%; in the assay on Acinetobacter baumannii, -6.78%; with Escherichia coli, 8.42%; in the assay with Klebsiella pneumoniae it was 11.41%; in the assay on Candida albicans, 2.59%; with Cryptococcus neoformans it was -0.88%.
Turning to `CCOC(=O)c1c[nH]nc1O`, the Inhibition was 2.24% in the assay on Staphylococcus aureus; -6.35% in the assay on Acinetobacter baumannii; -2.97% in the assay with Escherichia coli; 21.4% in the assay on Klebsiella pneumoniae; -1.88% in the assay with Candida albicans; 1.44% with Cryptococcus neoformans.
For the molecule `O=c1[nH]c(=S)c2nc(S)n(-c3ccccc3)c2[nH]1`, the Inhibition in the assay with Staphylococcus aureus was 13.04%; in the assay with Acinetobacter baumannii, 12.41%; with Escherichia coli, 5.84%; in the assay on Klebsiella pneumoniae, 9.43%; in the assay on Candida albicans, 0.52%; in the assay on Cryptococcus neoformans, -6.47%.
With `O=C(NC(=S)Nc1cccc2c(O)cccc12)c1cccc(Br)c1`, the Inhibition in the assay with Staphylococcus aureus is 25.64%; with Acinetobacter baumannii it was -2.51%; in the assay with Escherichia coli, 14.87%; with Klebsiella pneumoniae it was 10.97%; with Candida albicans, 12.3%; with Cryptococcus neoformans, -5.01%.
With `CC1(C)N=C(N)N=C(N)N1c1cccc(CN)c1.CCS(=O)(=O)O`, the Inhibition is 8.6% in the assay on Staphylococcus aureus; -6.92% in the assay with Acinetobacter baumannii; 11.68% in the assay on Escherichia coli; 13.8% with Klebsiella pneumoniae; 2.57% in the assay with Candida albicans; -7.41% with Cryptococcus neoformans.
For the molecule `NC1=C2C(=O)c3ccccc3C(=O)C2=C(N)CC1`, the Inhibition in the assay with Staphylococcus aureus was -13.27%; in the assay with Acinetobacter baumannii, 1.08%; with Escherichia coli, -5.53%; in the assay with Klebsiella pneumoniae, 8.56%; in the assay on Candida albicans, 22.9%; in the assay with Cryptococcus neoformans it was -5.51%.
Regarding `CCOc1cc2c(Cl)ncnc2c(OCC)c1OCC`, the Inhibition in the assay with Staphylococcus aureus is 4.34%; with Acinetobacter baumannii it was -8.17%; in the assay with Escherichia coli it was 3.68%; with Klebsiella pneumoniae it was 0.85%; with Candida albicans, 2.82%; in the assay with Cryptococcus neoformans, -6.05%.
On to `COc1cc(NC(=O)c2cc3ccccc3cc2O)c(OC)cc1Cl`, for which the Inhibition was 15.9% in the assay on Staphylococcus aureus; 4.67% with Acinetobacter baumannii; -1.76% in the assay with Escherichia coli; 8.39% in the assay on Klebsiella pneumoniae; 2.82% in the assay with Candida albicans; -1.31% in the assay with Cryptococcus neoformans.
